Reference: PubChem BioAssay AID1063 (University of Pittsburgh Molecular Library Screening Center, 2008)
“And” between values parts separate entries of the source, which are not always exact repeats. Equal entries are not always repeated. In all, about 200,000 compounds went through this assay and about 18,000 (9%) were called active. Many of the other results were omitted from the sample, so actives are more common in it than they were. A number with no mark means an inactive call. Rule as the data show it: active = inhibition above about 50%; inactive = the rest.

Assay: antileishmanial activity against promastigotes – primary screen (AID 1063);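 also: promastigotes grown with compound for 44 hours at 28 °C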
Conditions: Leishmania major promastigotes, resazurin fluorescence viability; at 10 µM; stronger effect = higher value
Work on `Cc1ccc(SCCC(=O)NCc2ccccn2)cc1` yielded an inhibition of 3.06%. Compound `c1ccc2[nH]c(-c3nc4ccccc4[nH]3)nc2c1` has an inhibition of 33.9%. In the case of `O=C(N/N=C/c1ccccn1)c1ccc(S(=O)(=O)N2CCCCCC2)cc1`, the inhibition is reported as -3.79%. In the case of `Cc1ccc(C)c(NC(=O)CSc2nc3c(oc4ccccc43)c(=O)n2-c2ccccc2)c1`, the inhibition is reported as 97.7% (active). For `CSc1nc2nc(-c3cccc(C(F)(F)F)c3)ccn2n1`, the inhibition was -7.55%. In the case of `Cc1ccc(N(CC(O)CN2CCCC2)S(=O)(=O)c2ccccc2)cc1` (stereo not drawn), the inhibition is reported as 60.2% (active). With `S=C(Nc1cccc(Br)c1)N1CCn2cccc2C1c1cccnc1` (stereo not drawn) the inhibition was 91.2% (active). In the case of `O=C(O)c1cccc(S(=O)(=O)Nc2ccc(O)cc2Sc2nc3ccccc3s2)c1`, the inhibition is reported as 3.69%. Work on `Cc1c(Cc2ccccc2)c(=O)oc2cc(OCC(N)=O)ccc12` yielded an inhibition of -6.96%. In the case of `COC(=O)c1ccccc1NC(=O)CN(Cc1ccc(Cl)cc1)S(C)(=O)=O`, the inhibition is reported as 36.9%. With `CCN(CC(=O)Nc1ccc(Cl)c(S(=O)(=O)N(C)C)c1)Cc1nc2ccccc2c(=O)[nH]1` the inhibition was -6.29%. `CC(C)C(O)C1CCN(Cc2nc(Cc3ccccc3Cl)no2)CC1` (stereo not drawn) showed an inhibition of 1.45%. In the case of `Cc1ccnc(Nc2nc3ccccc3s2)n1`, the inhibition is reported as 11.8%. With `CCCCc1ccc(NC(=S)NCCCN2CCOCC2)cc1` the inhibition was 32.5%. Compound `COc1cccc(/C=N\NC(=O)C2=NNC(=O)C2C)c1O` (stereo not drawn) has an inhibition of -7.2%. For `COC(=O)c1ccc(NC(=O)Nc2ccc(C)cc2)cc1`, the inhibition was 91.7% (active). Work on `Cc1ccccc1NS(=O)(=O)CCCCC(Cl)(Cl)Cl` yielded an inhibition of 5.47%. With `COc1ccc(NC(=S)NC2CCS(=O)(=O)C2)cc1` (stereo not drawn) the inhibition was 6.02%. With `CCN(CC)c1ccc2oc(=O)c(C)nc2c1` the inhibition was 96.6% (active). Work on `COC(=O)C1=C(C)Nc2ncnn2C1c1cccnc1` (stereo not drawn) yielded an inhibition of -4.12%. In the case of `O=C(c1cccs1)N1CCCC(c2nc(-c3ccc(F)cc3)no2)C1` (stereo not drawn), the inhibition is reported as -8.27%. For `COc1ccc(N2CCN(C(=O)/C(C#N)=C/c3ccccc3)CC2)cc1`, the inhibition was 6.39%. With `CCc1n[nH]c(=S)n1/N=C/c1c[nH]c2ccc(Br)cc12` the inhibition was 11.7%. With `Cc1ccc(CN(Cc2cccnc2)C(=S)Nc2cccc(Cl)c2C)cc1` the inhibition was 21.5%. With `C[C@@H]1C[C@@H]2O[C@H]2/C=C\C=C\C(=O)Cc2c(Cl)c(O)cc(O)c2C(=O)O1` the inhibition was 100% (active). `O=C(CN1C(=O)c2cccc3cccc1c23)Nc1ccccc1` showed an inhibition of -9.01%. Work on `COc1ccc(CCNC(=O)c2cc3sccc3n2C)cc1OC` yielded an inhibition of 7.15%. For `O=C(/C=C/c1ccccc1Cl)Nc1ccc(S(=O)(=O)Nc2ncccn2)cc1`, the inhibition was -5.22%. Work on `O=C(NCc1cccnc1)c1cn(-c2ccccc2)nc1-c1cccs1` yielded an inhibition of 1.01%. `Cc1ccccc1NC(=O)c1ccccc1` showed an inhibition of -0.75%. With `CN(C)c1ccc(/C=C2\NC(=S)N(Cc3ccccc3)C2=O)cc1` the inhibition was 96.8% (active). `O=C(N/N=C/c1ccc([N+](=O)[O-])cc1)c1c[nH]c2ccccc12` gave an inhibition of 2.8%. For `CCCCN(CC)CCCNC(=O)CS(=O)(=O)Cc1nc(-c2cccc(OC)c2)oc1C`, the inhibition was 72.4% (active). Work on `Clc1ccc(N/N=C/c2cccs2)nn1` yielded an inhibition of -2.51%. With `CCOc1ccc(NS(=O)(=O)c2ccc(C)c(C(N)=O)c2)cc1` the inhibition was -2.88%. In the case of `COc1ccc(N(CC(=O)N/N=C/c2cccs2)S(=O)(=O)c2ccc(OC)c(OC)c2)cc1`, the inhibition is reported as 3.63%. `COc1ccc(C(=O)NC(=S)Nc2ccc(N3CCCC3)cc2)cc1OC` showed an inhibition of 26.5%. Work on `CC(OC(=O)CN1C(=O)C2CCCCC2C1=O)C(=O)Nc1ncc(Cl)cc1Cl` (stereo not drawn) yielded an inhibition of -6.88%. Work on `Cc1ccc2nc(-c3ccc(NC(=O)c4cccnc4)cc3)oc2c1` yielded an inhibition of -5.33%. `COC(C(=O)NCc1ccccc1C)c1ccccc1` (stereo not drawn) gave an inhibition of -3.9%. Compound `C/C(N)=C(/C#N)C(=O)COC(=O)C1CCN(C(=O)c2ccc(Cl)cc2)CC1` has an inhibition of -2.84%. `CS(=O)(=O)N(CC(=O)N1CCCC1)Cc1ccccc1` gave an inhibition of -5.77%. For `O=C(Nc1ccc(NC(=O)c2ccco2)c(Cl)c1)c1cccc([N+](=O)[O-])c1`, the inhibition was -5.27%. With `Cc1ccccc1NC(=O)CSC1=NCCN1` the inhibition was -2.55%. `CC1CN(c2nc(-c3ccccc3)nnc2-c2ccccc2)CC(C)O1` (stereo not drawn) gave an inhibition of 5.94%. Compound `Cc1ccc(-n2c(C)cc(/C=N\NC(=O)CC(=O)NC(C)C)c2C)cc1` has an inhibition of -3.17%. Compound `Cc1ccc(OCC(=O)Nc2ccccc2Sc2ccc(Cl)cc2)c([N+](=O)[O-])n1` has an inhibition of 7.6%. With `COc1ccc(NC(=O)c2cc3nc(-c4ccccc4)cc(C)n3n2)cc1OC` the inhibition was 19.4%. Compound `CNc1[nH]ncc1[N+](=O)[O-]` has an inhibition of -7.01%. With `O=C(CCN1CCN(C/C=C/c2ccccc2)CC1)Nc1cccc(F)c1` the inhibition was 90.8% (active). With `COC(=O)C(C)NC(=O)COc1ccc2ccccc2c1` (stereo not drawn) the inhibition was 9.52%. `COC(=O)CSc1ncnc2c1cnn2-c1ccc(C)cc1C` gave an inhibition of 2.35%. For `CCOc1cc(N2CCOCC2)c(OCC)cc1NC(=O)c1cc(C)nc2ccccc12`, the inhibition was 6.2%. Work on `OCC1(CCOc2ccccc2)CCN(Cc2cn[nH]c2-c2ccccc2)CC1` yielded an inhibition of -2.84%. In the case of `Cc1nccn1CCCNC(=O)CC1C(=O)NCCN1Cc1ccc(Cl)c(F)c1` (stereo not drawn), the inhibition is reported as 5.03%. With `O=C(NC1CCN(Cc2ccccc2)CC1)c1c(F)cccc1F` the inhibition was 21.7%. In the case of `Cc1ccc(C(=O)C[n+]2cc(-c3ccccc3)n3c2CCCCC3)cc1`, the inhibition is reported as 101% (active) and 100% (active). Work on `COc1ccc(OC)c(-c2csc(NC(=O)C3=NNC(=O)CC3)n2)c1` yielded an inhibition of -4.28%. With `CCCCCCCCn1c2c(c(=N)c3c1CCC3)CCCC2` the inhibition was 101% (active). For `COCCn1c(Cc2cccn2C)nnc1SCC(=O)Nc1nccs1`, the inhibition was 1.7%. For `Cn1c(N)c(C(=O)COC(=O)c2ccccc2NCc2ccco2)c(=O)n(C)c1=O`, the inhibition was -3.53%. `CCOC(=O)C1CCN(c2ncnc3c2c(-c2ccccc2)cn3-c2ccc(C)cc2)CC1` gave an inhibition of -6.27%. With `Cc1ccc(CN(Cc2cccnc2)C(=S)Nc2cc(Cl)ccc2C)cc1` the inhibition was 93.8% (active). Compound `COc1cc(NC(=O)c2cccs2)ccc1NC(=O)c1ccccc1Cl` has an inhibition of 0.19%. Work on `Cc1ccc(C(=O)c2ccc(N3CCN(C)CC3)c([N+](=O)[O-])c2)cc1` yielded an inhibition of 12.3%. With `COc1ccc(CNc2c(CO)cnc3c2cnn3C)cc1` the inhibition was -4.57%. For `CCCOC(=O)c1c(NC(=O)c2cnn3c2NC(c2ccccc2)CC3C(F)(F)F)sc2c1CCCC2` (stereo not drawn), the inhibition was 4.09%. For `COc1ccc(NS(=O)(=O)c2ccc(NC(=S)NC(=O)CC(C)C)cc2)cc1`, the inhibition was 96.7% (active). `CCOCCCNCc1cc(Br)ccc1OCC` gave an inhibition of 13.3%. In the case of `O=C(CSc1nc2ccccc2o1)N1c2ccccc2Sc2ccc(Cl)cc21`, the inhibition is reported as 71.7% (active). With `O=C(N1CCCCC1)N1CCN(C(=O)N2CCCCC2)CC1` the inhibition was -3.35%. Work on `Cc1ccc(NC(=O)CN2CCC(C(N)=O)CC2)cc1[N+](=O)[O-]` yielded an inhibition of -1.6%. Work on `COc1ccccc1N(CC(=O)Nc1ccc(C(F)(F)F)cc1)S(C)(=O)=O` yielded an inhibition of 1.92%. For `O=C(/C=C/c1ccccc1)Oc1coc(CSc2ncccn2)cc1=O`, the inhibition was -7.34%. `CCN(CC(=O)NCc1cccs1)S(=O)(=O)c1ccc(NC(C)=O)cc1` showed an inhibition of -3.41%. With `C=CCN(c1ccc(C(=O)Nc2cc(C)cc(C)c2)cc1)S(C)(=O)=O` the inhibition was 76% (active). With `CCOC(=O)C1(C)NC(c2ccco2)C2C(=O)N(c3ccccc3)C(=O)C21` (stereo not drawn) the inhibition was -8.75%. Work on `CCOC(=O)N1CCN(Cc2nc(N)nc(Nc3ccc(C)cc3)n2)CC1` yielded an inhibition of 3.79%. With `Cc1ccc(-c2cc(C(=O)N/N=C/C=C/c3ccco3)c3ccccc3n2)cc1C` the inhibition was 55.7% (active). Work on `CC(C)(C)C(=O)N(Cc1ccccc1)c1ccccn1` yielded an inhibition of -4.68%. Compound `Cc1cccc2c(=O)n3c(nc12)CCCCC3` has an inhibition of -1.77%. Compound `COC(=O)C1=C(C)N(C)C(=O)NC1c1ccc([N+](=O)[O-])o1` (stereo not drawn) has an inhibition of 15.2%. For `CSc1ccc(CNCCN2CCOCC2)cc1`, the inhibition was 67.6% (active). `COc1ccc(OC)c(-n2c(=S)[nH]c3cc(C(=O)N4CCCCC4)ccc3c2=O)c1` gave an inhibition of -7.75%. For `O=C(Nc1nnc(C2COc3ccccc3O2)o1)c1ccc(F)cc1` (stereo not drawn), the inhibition was 84.8% (active). For `O=C(Cc1cc(=O)[nH][nH]1)N/N=C/c1ccccc1[N+](=O)[O-]`, the inhibition was -6.04%. Work on `O=C(COC(=O)CNC(=O)c1ccccc1F)NCC(F)(F)F` yielded an inhibition of -0.59%. `COc1cc(/C=N\NC(=O)c2nonc2N)c(OC)cc1Br` showed an inhibition of -4.69%. For `CCn1c(/C=C/c2ccc([N+](=O)[O-])o2)nc2ccccc2c1=O`, the inhibition was 100% (active). Work on `Cc1nc2sc3c(c2c(=O)n1NC(=O)CCl)CCCC3` yielded an inhibition of -0.99%. `Cn1c(=O)n(C)c(=O)n(CC(=O)N2CCCCC2)c1=O` showed an inhibition of -4.15%. For `CCOc1ccc2nc(SC(CC)C(=O)Nc3cc(C)on3)sc2c1` (stereo not drawn), the inhibition was 6.15%. With `COc1cccc(C(=O)Nc2ccc(N3CCCC3)cc2)c1` the inhibition was 9.5%.
